Measured values from PubChem BioAssay (NCATS).
Values joined by “and” are separate entries in the source; they are usually repeats but may differ in a detail not shown here. Identical values can stand only once. Results filed as inconclusive are left out. Active and inactive are the calls of the source. Unless noted, calls come from the whole dose curve; as a rule, active = well fitted curve in the direction sought with a large enough effect; inconclusive = small, poorly fitted or top-dose-only effect, or another doubt; inactive = no such curve, though single readings can be large; an effect the other way counts as inactive or inconclusive.

What was measured:
[1] = Stat Signaling Pathway (AID 446; active = well fitted curve in either direction with a large enough effect, not every such curve was filed as active;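 note: ME-180 cervical cancer cells given 40 pM IL-6 alongside compound; SIE-controlled beta-lactamase reporter measured as 460/530 nm FRET emission ratio; % is set by controls: 0 for no effect and ±100 for the full control effect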)
Method in brief: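 Compound effects on IL-6-induced STAT reporter activity were measured in ME-180 cells. After overnight culture, cells were co-treated with 40 pM IL-6 for 5 hrs before beta-lactamase substrate loading at room temperature.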

[2] = molecular target: Glucocorticoid receptor (Homo sapiens) (UniProt P04150); experiment: GR-GFP Redistribution (AID 450;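 active = compounds whose dose series gives a full or clear partial fitted curve of increased nuclear translocation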; note: potency is the fitted concentration of half-maximal effect); conditions: U2OS GR-GFP nuclear translocation, laser cytometry, 2 h
[3] = molecular target: Glucocorticoid receptor (Homo sapiens) (UniProt P04150); experiment: GR-EFC Redistribution (AID 451; calls by dose curve; note: potency is the fitted concentration of half-maximal effect); conditions: CHO-K1 GR-EFC translocation, beta-gal luminescence, 2 h
Method in brief: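 Translocation of GR-ED fusion to nuclear EA restores b-gal, read by luminescence after 1 h room-temperature detection. Engineered CHO-K1 biosensor cells, 1,000/well, exposed 2 h at 37 C to titrations up to 46 uM final.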

[4] = molecular target: Mitogen-activated protein kinase 10 (Mus musculus) (UniProt Q61831); experiment: JNK3 AlphaScreen Assay (AID 530; active = well fitted curve in either direction with a large enough effect, not every such curve was filed as active;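 note: kinase came from lysate of stimulated human HepG2 cells; signal reports phosphorylation of biotinylated GST-cJun 1-79 at Ser73 with 10 µM ATP; series mostly up to about 57 µM; % is set by controls: 0 for no effect and ±100 for the full control effect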)
Method in brief: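 qHTS titrations with 15 min compound pre-incubation before adding ATP (10 uM final). Read-out: AlphaScreen of Ser73-phosphorylated biotin-GST-cJun using HepG2 lysate JNK3 activated by IL-1β and TNFα.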

[5] = molecular target: 3',5'-cyclic-AMP phosphodiesterase 4B (Homo sapiens) (UniProt Q07343); experiment: qHTS Assay for Inhibitors of PDE-IV (AID 607; active = well fitted activation curve with a large enough effect in the main read-out, with a control signal flat, not every such curve was filed as active; note: % of control where 0% means no effect)
Method in brief: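 ACTOne HEK293 cells carry a modified cAMP-gated CNG channel and express endogenous PDE4; plated 1000 cells/well, compounds up to 22.9 uM final. Membrane-potential dye fluorescence (ex 535/em 590) was read; parental cells received 10 uM forskolin + 100 uM RO 20-1724.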

[6] = Cell Viability - N2a (AID 540);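 note: cells exposed to compound for 40 h at 37 °C; plate controls were DMSO alone for no effect and tamoxifen control for full effect; nearly all actives have a fitted effect of over 45% in size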
Method in brief: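 Cytotoxicity was scored as loss of cellular ATP in N2a cells, a mouse neuroblastoma line. Compounds are applied in a qHTS concentration series for 40 hr at 37 °C.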

[7] = Cell Viability - NIH 3T3 (AID 541);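 note: cells exposed to compound for 40 hours; nearly all actives have a fitted effect of over 25% in size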; note: potency is the fitted concentration of half-maximal effect
Method in brief: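 Cells seeded at 1000/well, rested 5 hr at 37 °C, then dosed and incubated 40 hr at 37 °C. CellTiter-Glo added, 20 min room temperature, luminescence read. AC50 by Hill fit.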

[8] = Cell Viability - HUV-EC-C (AID 542);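 note: cells exposed to compound for 40 hours; % is set by controls: 0 for no effect and ±100 for the full control effect; nearly all actives have a fitted effect of over 35% in size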
Method in brief: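 Cells were seeded at 1000 per well and incubated 5 hr at 37 °C before compound addition. After 40 hr at 37 °C, CellTiter-Glo reagent was added for 20 min and luminescence read. AC50 values came from Hill-equation modelling.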

[9] = Cell Viability - H-4-II-E (AID 543);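 note: cells exposed to compound for 40 hours; % is set by controls: 0 for no effect and ±100 for the full control effect; nearly all actives have a fitted effect of over 35% in size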
Method in brief: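 Cells seeded at 1500 per well and rested 5 hr; compounds added; 40 hr incubation at 37 °C; CellTiter-Glo added, 20 min at room temperature; luminescence read. Hill-equation fits gave AC50.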

[10] = Cell Viability - SH-SY5Y (AID 544);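 note: cells exposed to compound for 40 hours; 0% = DMSO alone and -100% = 100 µM tamoxifen; nearly all actives have a fitted effect of over 55% in size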
Method in brief: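 Cells were plated at 1500 per well and allowed 5 hr at 37 °C. Compounds were added across a concentration range and incubated 40 hr at 37 °C. CellTiter-Glo was added for 20 min at room temperature before luminescence reading.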

[11] = Cell Viability - Renal Proximal Tubule (AID 545);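 note: cells exposed to compound for 40 hours; 0% = DMSO only and -100% = 100 µM tamoxifen; nearly all actives have a fitted effect of over 40% in size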
Method in brief: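 Luminescent ATP signal (CellTiter-Glo) served as the viability read-out after 40 hr compound exposure of freshly isolated rat proximal tubule cells at 37 °C. Concentration-dependent ATP loss was fitted with the Hill equation to give AC50.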

[12] = Cell Viability - Mesenchymal (AID 546);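 note: cells exposed to compound for 40 hours before reading; 0% = DMSO only and -100% = 100 µM tamoxifen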
Method in brief: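 CellTiter-Glo luminescence (intracellular ATP, 20 min room temperature) after 40 hr compound exposure at 37 °C of 1000 glomerulus-derived human kidney mesenchymal cells/well; AC50 values obtained by fitting qHTS concentration-response data to the Hill equation.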

[13] = Cellular Toxicity (caspase-3) HepG2 (AID 654);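 note: cells exposed to compound for 16 hours before reading; 0% = DMSO alone and 100% = caspase signal from 100 µM tamoxifen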
Method in brief: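 Caspase 3/7 activation in HepG2 is measured as rising luminescence after a 16 hr treatment at 37 °C. Values are scaled between DMSO basal and 100 uM tamoxifen, and AC50 is fitted with the Hill equation.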

[14] = Cellular Toxicity (caspase-3) Jurkat (AID 655);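 note: cells exposed to compound for 16 h at 37 °C before reading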
Method in brief: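 5000 Jurkat cells/well; compound 16 hr, 37 °C; Caspase-Glo 3/7 added, 20 min RT; luminescence read. Norm: DMSO = 0%, tamoxifen 100 uM = 100%. AC50, Hill model.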

[15] = Cellular Toxicity (caspase-3) HUV-EC-C (AID 656);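 note: 0% = DMSO basal and 100% = 100 µM tamoxifen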
Method in brief: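 qHTS; HUV-EC-C, 1000 cells/well; 5 hr settle, 16 hr cmpd, 37°C; Caspase-Glo 3/7, 20 min RT; luminescence. Norm: DMSO = 0%, tamoxifen 100 uM = 100%. Hill-fit AC50.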

[16] = Cellular Toxicity (caspase-3) SHSY5Y (AID 657);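 note: cells exposed to compound for 16 hours at 37 °C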
Method in brief: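 qHTS, SH-SY5Y, 1500 cells/well, 5 h pre-incubation 37 °C; compound 16 h 37 °C; Caspase-Glo 3/7 1 h RT; luminescence. Norm.: DMSO = 0, 10 uM staurosporine = 100%. Hill fit → AC50.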

[17] = Cellular Toxicity (caspase-3) BJ (AID 658);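 note: cells exposed to compound for 16 hours; 0% = DMSO basal and 100% = 10 µM staurosporine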
Method in brief: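 Caspase-Glo 3/7 luminescence, read 1 hr after reagent at room temperature, in normal BJ fibroblasts exposed 16 hours at 37 °C. AC50 values from Hill-equation concentration-response, scaled between DMSO basal and 10 uM staurosporine as 100%.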

[18] = Cellular Toxicity (caspase-3) MRC-5 (AID 659);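 note: 0% = DMSO basal and 100% = 10 µM staurosporine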
Method in brief: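 Luminescent Caspase-Glo 3/7 read-out (1 h, room temperature) after a 16 h, 37 °C compound exposure of MRC-5 lung fibroblasts at 1500 cells/well. Concentration-response AC50 from Hill equation; 0% DMSO, 100% 10 uM staurosporine.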

[19] = Cellular Toxicity (caspase-3) Mesangial (AID 660);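 note: combined caspase 3 and 7 activity read by Caspase-Glo luminescence; cells exposed to compound for 16 h before the caspase read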
Method in brief: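 Seed cells derived from normal human renal glomeruli, incubate 5 h, add compounds across concentrations and incubate 16 h at 37 °C. Caspase 3/7 activation is then quantified by luciferase light, with AC50 derived by Hill modeling.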

[20] = Cellular Toxicity (caspase-3) SK-N-SH (AID 661);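 note: cells exposed to compound for 16 hours; 0% = DMSO basal and 100% = 10 µM staurosporine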
Method in brief: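 Cells were seeded and incubated 5 hr at 37 °C, dosed with compound over a concentration range for 16 hr, then given Caspase-Glo 3/7 reagent for 1 hr at room temperature before luminescence reading.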

3',5'-cyclic-AMP phosphodiesterase 4B (Homo sapiens), sequence (Q07343 whole entry, looked up): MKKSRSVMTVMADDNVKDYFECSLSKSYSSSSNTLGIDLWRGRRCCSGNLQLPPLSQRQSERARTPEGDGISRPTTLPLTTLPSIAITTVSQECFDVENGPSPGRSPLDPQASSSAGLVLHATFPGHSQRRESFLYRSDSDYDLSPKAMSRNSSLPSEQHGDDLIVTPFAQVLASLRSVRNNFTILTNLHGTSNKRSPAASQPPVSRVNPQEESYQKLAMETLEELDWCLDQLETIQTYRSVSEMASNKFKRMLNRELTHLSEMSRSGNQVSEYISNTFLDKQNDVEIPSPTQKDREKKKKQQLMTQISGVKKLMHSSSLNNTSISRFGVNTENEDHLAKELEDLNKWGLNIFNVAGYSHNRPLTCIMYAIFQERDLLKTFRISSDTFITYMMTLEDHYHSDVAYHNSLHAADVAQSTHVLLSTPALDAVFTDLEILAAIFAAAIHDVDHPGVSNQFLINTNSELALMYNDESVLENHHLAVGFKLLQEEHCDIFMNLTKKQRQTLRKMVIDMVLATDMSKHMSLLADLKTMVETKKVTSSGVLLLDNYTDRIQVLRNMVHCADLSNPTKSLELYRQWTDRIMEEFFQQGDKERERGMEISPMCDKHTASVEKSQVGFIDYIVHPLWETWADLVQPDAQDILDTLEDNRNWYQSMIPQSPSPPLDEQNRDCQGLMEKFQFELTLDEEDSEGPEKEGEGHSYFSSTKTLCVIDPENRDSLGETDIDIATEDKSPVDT
Glucocorticoid receptor (Homo sapiens), sequence (P04150 whole entry, looked up, the tested form may be a part): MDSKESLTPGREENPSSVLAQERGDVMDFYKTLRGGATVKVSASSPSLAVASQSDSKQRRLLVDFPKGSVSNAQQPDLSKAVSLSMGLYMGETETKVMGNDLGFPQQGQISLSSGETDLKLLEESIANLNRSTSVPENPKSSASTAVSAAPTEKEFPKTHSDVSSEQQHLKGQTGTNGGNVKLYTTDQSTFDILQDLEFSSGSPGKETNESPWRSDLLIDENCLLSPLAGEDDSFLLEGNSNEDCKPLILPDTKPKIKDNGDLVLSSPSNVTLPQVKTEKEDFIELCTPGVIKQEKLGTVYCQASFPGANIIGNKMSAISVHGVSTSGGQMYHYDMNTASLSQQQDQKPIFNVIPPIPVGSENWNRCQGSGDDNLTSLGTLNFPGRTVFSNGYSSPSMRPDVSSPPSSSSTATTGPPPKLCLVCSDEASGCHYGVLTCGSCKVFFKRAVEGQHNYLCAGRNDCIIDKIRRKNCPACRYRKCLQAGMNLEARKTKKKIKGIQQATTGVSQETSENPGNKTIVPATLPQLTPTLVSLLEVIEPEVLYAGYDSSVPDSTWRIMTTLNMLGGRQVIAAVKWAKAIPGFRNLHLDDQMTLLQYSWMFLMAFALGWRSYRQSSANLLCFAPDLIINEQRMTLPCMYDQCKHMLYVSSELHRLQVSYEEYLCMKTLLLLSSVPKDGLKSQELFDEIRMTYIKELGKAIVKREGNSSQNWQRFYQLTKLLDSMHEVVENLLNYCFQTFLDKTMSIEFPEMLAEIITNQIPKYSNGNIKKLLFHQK

O=C1NC(=O)C(c2cn(-c3ccccc3)nc2-c2ccc(F)cc2)N1 (stereo not given)
inactive: outcome [1] | Potency [2] > 20.6 µM

COc1ccc2c(OC)c3ccoc3nc2c1OC
inactive: outcome [1] | Potency [2] > 20.6 µM and > 46 µM | Potency [3] > 20.6 µM and > 46 µM | outcome [4] | outcome [5]

Cc1ccc(N)cc1O
inactive: outcome [4] | outcome [6] | Potency [7] | outcome [8] | outcome [9] | outcome [10] | outcome [11] | outcome [12] | outcome [13] | outcome [14] | outcome [15] | outcome [16] | outcome [17] | outcome [18] | outcome [19] | outcome [20]

COc1ccc(C[C@H](N)C(=O)N[C@@H]2[C@H](O)[C@H](n3cnc4c(N(C)C)ncnc43)O[C@@H]2CO)cc1
inactive: Potency [2] > 20.6 µM | Potency [3] > 20.6 µM | outcome [4] | outcome [5]

Cc1ccccc1CN1C2=NCCN2C(=O)C2=C1CCN(Cc1ccccc1)C2
inactive: outcome [1] | Potency [2] > 46 µM | Potency [3] > 9.22 µM | activity change, negative = inhibition [4] -0.448% [at 11.4 µM] | outcome [5]

CC(=O)O[C@@H]1CC(C)=C2[C@H]1[C@H](C)CC[C@H]2/C=C(\C)C(=O)O
inactive: outcome [4] | outcome [6] | Potency [7] | outcome [8] | outcome [9] | outcome [10] | outcome [11] | outcome [12] | outcome [13] | outcome [14] | outcome [15] | outcome [16] | outcome [17] | outcome [18] | outcome [19] | outcome [20]

CC[C@]1(O)CC2CN(CCc3c([nH]c4ccccc34)[C@@](C(=O)OC)(c3cc4c(cc3OC)N(C=O)[C@H]3[C@@](O)(C(=O)OC)[C@H](OC(C)=O)[C@]5(CC)C=CCN6CC[C@]43[C@@H]65)C2)C1 (stereo not given in full)
inactive: outcome [1] | Potency [2] > 20.6 µM

Nc1ccccc1N
active: Potency [7] 6.31 µM
inactive: outcome [4] | outcome [6] | outcome [8] | outcome [12] | outcome [13] | outcome [15] | outcome [16] | outcome [17] | outcome [18] | outcome [20]

CC(=O)O[C@H]1C(=O)[C@@]2(C)[C@H]([C@H](OC(=O)c3ccccc3)[C@]3(O)C[C@H](OC(=O)[C@H](O)[C@@H](NC(=O)c4ccccc4)c4ccccc4)C(C)=C1C3(C)C)[C@]1(OC(C)=O)CO[C@@H]1C[C@@H]2O
inactive: Potency [2] > 46 µM | Potency [3] > 46 µM | outcome [4] | outcome [5]
